What is called remaining activity is the signal under treatment as a percentage of the control signal.

The results in this text go back to PubChem BioAssay.

Activity calls are given as the source filed them. The rule behind the calls is not given here. Where a SMILES comes first, the peptide text is derived from it. The star is where a group is joined. Cbz = O=C(OCc1ccccc1)*

One test has as its system Aerobactin synthetase IucA (Klebsiella pneumoniae, hypervirulent). Kind of test: IucA enzyme inhibition, biochemical, LOPAC library, absorbance readout (AID 1346212).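 Note: 100% = no compound wells and 0% = no enzyme wells.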 The note with it: IucA enzyme assay, absorbance (OD) readout; stronger effect = lower value;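 tested at 8 µM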.
As to `COc1cccc(-c2cc(=O)c3ccccc3o2)c1N`, the remaining activity is 95.7% (inactive).
The same measure, in the same setting: the same measure for `O=C(Cc1ccc(Cl)c(Cl)c1)OCCN1CCCC1`: 117% (inactive).
In the case of `NCCCCNCCCN`, the remaining activity was 107% (inactive).
Still for that read-out and setting: the same measure for `N[C@@H](Cc1cnc[nH]1)C(=O)O`: 113% (inactive); for `CC(C)[C@H](NC(=O)OCc1ccccc1)C(=O)N[C@H](C=O)Cc1ccccc1` (Cbz-Val-Phe-aldehyde): 106% (inactive).
On the same count and under the same terms, the same measure for `O=C1NCN(c2ccccc2)C12CCN(CCCC(c1ccc(F)cc1)c1ccc(F)cc1)CC2`: 104% (inactive).
Same read-out and setting: the same measure for `O=c1ccn([C@@H]2O[C@H](COP(=O)(O)OP(=O)(O)O)[C@@H](O)[C@H]2O)c(=O)[nH]1`: 106% (inactive).
`CCCCOC(=O)NS(=O)(=O)c1sc(CC(C)C)cc1-c1ccc(Cn2c(CC)nc3c(C)cc(C)nc32)cc1`: the remaining activity was 116% (inactive).
The same measure, in the same setting: next, `CC1=C(/C=C/C(C)=C/C=C/C(C)=C/C(=O)Nc2ccc(O)cc2)C(C)(C)CCC1`: 97.1% (inactive); `Brc1c(Br)c(Br)c2n[nH]nc2c1Br`: 120% (inactive).
Still for that read-out and setting: next, `NC1(C(=O)O)CCCCC1`: 125% (inactive); `CN1[C@@H]2CC[C@H]1CC(OC(=O)C(CO)c1ccccc1)C2` (stereo not given in full): 95% (inactive); `COc1ccccc1N1CCN(CCCNc2cc(=O)n(C)c(=O)n2C)CC1`: 97% (inactive).
The same measure, in the same setting: the same measure for `CNC(=O)[C@H]1O[C@@H](n2cnc3c(NCc4ccc(N)cc4)ncnc32)[C@H](O)[C@@H]1O`: 119% (inactive).

Test system in a further test: not listed separately
Description: sensitizers of A549 cells to miR-34 induction, primary screen, imaging, A549 dox-inducible miR-34, nuclei and caspase counts (AID 1347080). The note with it: A549 miR-34 inducible, Hoechst nuclei count, 48 h; measured here: relative caspase fold change +Dox/-Dox.
Regarding `O=C1OCCN1/N=C/c1ccc([N+](=O)[O-])o1`, the fold change stood at 1.85.
For the compound `O=C1CC2OCC=C3CN4CC[C@]56c7ccccc7N1C5[C@H]2[C@H]3CC46` (stereo not given in full), the fold change amounted to 1.82.
Turning to `CNC(C)[C@@H]1CC[C@@H](N)[C@@H](OC2[C@@H](N)C[C@@H](N)[C@H](OC3OC[C@](C)(O)[C@H](NC)[C@H]3O)[C@H]2O)O1` (stereo not given in full), the fold change is 0.842.

The test is the same for the next values; noted with them: A549 miR-34 inducible, Hoechst nuclei count, 48 h; measured here: total cells with miR-34 induction; stronger effect = lower value.
As for `O=C1OCCN1/N=C/c1ccc([N+](=O)[O-])o1`, the cell count worked out at 9350.
Same read-out and setting: next, `O=C1CC2OCC=C3CN4CC[C@]56c7ccccc7N1C5[C@H]2[C@H]3CC46` (stereo not given in full): 11700.
Same read-out and setting: next, `CNC(C)[C@@H]1CC[C@@H](N)[C@@H](OC2[C@@H](N)C[C@@H](N)[C@H](OC3OC[C@](C)(O)[C@H](NC)[C@H]3O)[C@H]2O)O1` (stereo not given in full): 10800.
